Laboratory results: PubChem BioAssay (NCATS)
Records with an inconclusive call do not appear. Where a call stands in place of a potency, no number is given. Active and inactive are the calls of the source. Calls follow the shape of the full dose curve.

Test: S16 Schwann cell PMP22 intronic element beta-lactamase assay (AID 624044); also: nearly all actives have a fitted effect of over 15% in size
Conditions: S16 rat Schwann cells, PMP22 element beta-lactamase FRET, 24 h; series mostly up to 38.3 µM
Method in brief: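 Beta-lactamase reporter under a PMP22 intronic regulatory element in stable S16 rat Schwann cells; 24 h compound exposure. 460 nm blue signal normalized between DMSO (0%) and potassium clavulanate, with 535 nm FRET tracking viability; curves classed by r2 and response.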
Potency is read from the fitted curve at half-maximal effect.

Row | SMILES | Potency
1 | COc1cc(CNC(=O)CCCC/C=C/C(C)C)ccc1O | inactive
2 | COc1cc(/C=C/C(=O)CC(=O)/C=C/c2ccc(O)c(OC)c2)ccc1O | inactive
3 | Nc1cc(-c2ccncc2)c[nH]c1=O | inactive
4 | [O-][n+]1ccccc1SSc1cccc[n+]1[O-] | 1.12 µM (active)
5 | Oc1c(Br)cc(Br)c2cccnc12 | 19.9 µM (active)
6 | O=C1CN(/N=C/c2ccc(-c3ccc([N+](=O)[O-])cc3)o2)C(=O)N1 | inactive
7 | COc1ccc(/C=C/C(=O)Nc2ccccc2C(=O)O)cc1OC | inactive
8 | CCOC(=O)c1ccccc1O | inactive
9 | N=c1ccn2c(n1)O[C@H]1[C@H](O)[C@@H](CO)O[C@H]12 | 14.1 µM (active)
10 | COc1cc(/C=C/C(=O)N2CCN(CC(=O)N3CCCC3)CC2)cc(OC)c1OC | inactive
11 | O=C(/C=C/c1ccccc1)NCCO | inactive
12 | O=C(Nc1ccc(C(=O)O)c(O)c1)c1ccccc1 | inactive
13 | C=CCN1C(=O)C(CC(C)C)NC1=S (stereo not given) | inactive
14 | CCCCCCCCCCCCCCCCCC(=O)O | inactive
15 | CN1[C@@H]2CC[C@H]1CC(OC(=O)C(CO)c1ccccc1)C2 (stereo not given in full) | inactive
16 | CCCOC(=O)c1ccc(O)cc1 | inactive
17 | Cc1cc(O)c2ccccc2c1O | inactive
18 | COC(=O)C1=C(C)NC(C)=C(C(=O)OCC(C)C)C1c1ccccc1[N+](=O)[O-] (stereo not given) | inactive
19 | CN(C)c1ccc(C(=C2C=CC(=[N+](C)C)C=C2)c2ccccc2)cc1 | 3.98 µM (active)
20 | C#C[C@]1(O)CC[C@H]2[C@@H]3CCc4cc(O)ccc4[C@H]3CC[C@@]21C | inactive
